# Screening data: PubChem BioAssay, several laboratories
# Shown are actives, neighbours in structure and some others; about 3.1% of the full set was active somewhere.
# ATG4B inhibitor: ATG4B (human) cysteine protease inhibition | inhibition, % at 8.33 µM | ATG4B cleavage of LC3-PLA2, NBD-HPC fluorescence, 1 h | 340,000 tested, 0.51% active; in the data active = inhibition above about 40%
# Mot1-301 SUMO: blocks SUMOylation pathway, rescuing yeast Mot1-301 growth | S. cerevisiae Mot1-301 growth rescue, ATP luminescence, 38.5C; percent above DMSO median, 100 means doubled | growth rescue, % at 18.8 µM | 320,000 tested, 1% active;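 active = every valid replicate shows activation above 250% relative to neutral control wells; inactive = the rest, any valid replicate at or below 250%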;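 also: OY570 slx delta 5 strain wells were the positive control but not used for scaling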
# Calb FLC: affects C. albicans growth with fluconazole; AID 1979; C. albicans CaCi-2 (fluconazole-resistant clinical isolate) + fluconazole, Alamar Blue growth, 48 h; 300,000 tested, 0.57% active; growth inhibition, % (no concentration beside the values);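 active = growth inhibition above about 58% in most replicates, limit read from the data, passing the limit was not always enough; inconclusive = exactly half the replicates above a set limit; inactive = most replicates below a set limit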;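 also: all wells also contain fluconazole at 8 µg/ml as a sub-toxic cotreatment; 0% = median of DMSO wells and 100% = median of geldanamycin control wells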
# NadD block: blocks S. aureus nicotinate mononucleotide adenylyltransferase; purified NadD enzyme, colorimetric absorbance read-out; inhibition, % at 20 µM; 360,000 tested, 0.78% active; in the data active = inhibition above about 26%
# FAS TE block: FAS thioesterase (human) inhibition; P49327; recombinant FAS-TE, OMFH fluorogenic substrate, fluorescence endpoint; inhibition, % at 15 µM; 360,000 tested, 0.67% active; AID 602261;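 active = compounds whose normalised, plate-corrected inhibition of enzyme fluorescence in the single-dose primary screen is 50% or more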;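 also: 0% = DMSO with enzyme and 100% = substrate without enzyme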
# Target sequence (P49327 whole entry, looked up): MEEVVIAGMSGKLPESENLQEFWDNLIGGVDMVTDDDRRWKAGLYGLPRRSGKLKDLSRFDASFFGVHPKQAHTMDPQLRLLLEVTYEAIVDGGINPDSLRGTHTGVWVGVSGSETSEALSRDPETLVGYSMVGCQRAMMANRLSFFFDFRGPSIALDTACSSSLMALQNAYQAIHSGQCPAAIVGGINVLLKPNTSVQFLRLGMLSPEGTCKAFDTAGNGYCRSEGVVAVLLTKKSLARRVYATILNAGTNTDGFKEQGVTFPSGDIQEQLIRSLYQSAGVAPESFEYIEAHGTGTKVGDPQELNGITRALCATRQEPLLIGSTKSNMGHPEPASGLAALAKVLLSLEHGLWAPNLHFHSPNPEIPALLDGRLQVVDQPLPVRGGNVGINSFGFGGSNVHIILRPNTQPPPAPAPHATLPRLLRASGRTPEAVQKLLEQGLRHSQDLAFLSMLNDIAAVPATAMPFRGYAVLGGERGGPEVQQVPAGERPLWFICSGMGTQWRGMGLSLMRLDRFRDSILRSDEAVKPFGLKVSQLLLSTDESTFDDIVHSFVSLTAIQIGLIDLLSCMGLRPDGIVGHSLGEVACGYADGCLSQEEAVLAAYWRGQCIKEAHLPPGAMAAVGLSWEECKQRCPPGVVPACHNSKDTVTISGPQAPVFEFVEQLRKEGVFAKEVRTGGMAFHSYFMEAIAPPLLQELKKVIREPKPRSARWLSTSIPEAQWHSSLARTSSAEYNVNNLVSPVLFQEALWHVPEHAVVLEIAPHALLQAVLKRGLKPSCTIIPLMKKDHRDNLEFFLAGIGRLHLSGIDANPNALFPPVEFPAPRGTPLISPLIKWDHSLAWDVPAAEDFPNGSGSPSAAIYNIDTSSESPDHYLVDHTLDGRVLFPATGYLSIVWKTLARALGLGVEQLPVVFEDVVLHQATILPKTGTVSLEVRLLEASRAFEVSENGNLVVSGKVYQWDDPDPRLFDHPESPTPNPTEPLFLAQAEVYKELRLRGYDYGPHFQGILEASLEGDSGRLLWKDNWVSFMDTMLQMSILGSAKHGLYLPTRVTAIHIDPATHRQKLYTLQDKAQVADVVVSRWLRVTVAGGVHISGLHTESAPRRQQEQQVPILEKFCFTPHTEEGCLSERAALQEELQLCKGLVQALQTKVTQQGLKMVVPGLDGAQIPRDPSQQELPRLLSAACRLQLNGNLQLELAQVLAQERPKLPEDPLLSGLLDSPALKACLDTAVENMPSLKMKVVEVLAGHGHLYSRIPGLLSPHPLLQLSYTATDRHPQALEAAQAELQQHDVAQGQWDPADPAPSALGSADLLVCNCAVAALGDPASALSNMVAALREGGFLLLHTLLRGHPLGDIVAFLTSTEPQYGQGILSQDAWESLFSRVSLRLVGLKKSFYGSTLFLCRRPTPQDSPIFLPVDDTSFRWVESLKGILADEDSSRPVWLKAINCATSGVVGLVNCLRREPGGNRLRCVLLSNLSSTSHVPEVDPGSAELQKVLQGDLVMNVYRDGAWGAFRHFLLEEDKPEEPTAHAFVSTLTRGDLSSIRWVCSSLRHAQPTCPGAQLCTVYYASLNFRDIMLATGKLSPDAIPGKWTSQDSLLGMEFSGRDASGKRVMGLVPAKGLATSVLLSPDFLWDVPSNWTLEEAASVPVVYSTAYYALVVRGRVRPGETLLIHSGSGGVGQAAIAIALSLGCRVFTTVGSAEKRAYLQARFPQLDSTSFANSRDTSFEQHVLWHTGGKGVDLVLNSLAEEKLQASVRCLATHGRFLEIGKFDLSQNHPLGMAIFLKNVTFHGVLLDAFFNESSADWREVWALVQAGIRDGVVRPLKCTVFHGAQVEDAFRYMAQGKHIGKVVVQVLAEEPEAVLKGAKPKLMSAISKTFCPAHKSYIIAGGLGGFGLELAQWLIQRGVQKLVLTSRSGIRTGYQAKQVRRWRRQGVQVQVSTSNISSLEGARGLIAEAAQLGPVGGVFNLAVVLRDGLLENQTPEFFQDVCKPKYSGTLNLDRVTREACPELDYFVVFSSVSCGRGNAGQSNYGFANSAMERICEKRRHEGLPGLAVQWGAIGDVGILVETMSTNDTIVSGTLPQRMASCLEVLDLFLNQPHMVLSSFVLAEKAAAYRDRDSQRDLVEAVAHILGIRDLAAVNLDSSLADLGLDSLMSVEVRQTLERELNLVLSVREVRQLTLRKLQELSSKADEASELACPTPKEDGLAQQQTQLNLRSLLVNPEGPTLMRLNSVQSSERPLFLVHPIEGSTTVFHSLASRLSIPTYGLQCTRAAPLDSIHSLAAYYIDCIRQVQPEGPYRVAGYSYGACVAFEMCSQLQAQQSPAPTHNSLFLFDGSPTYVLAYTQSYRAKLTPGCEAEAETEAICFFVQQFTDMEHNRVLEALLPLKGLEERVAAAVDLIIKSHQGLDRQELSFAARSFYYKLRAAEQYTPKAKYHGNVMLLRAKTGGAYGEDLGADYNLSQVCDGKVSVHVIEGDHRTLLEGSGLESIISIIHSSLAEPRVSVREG
# FAS-TE conf: FAS thioesterase (human) inhibition, confirmation | shares compounds with FAS TE block | recombinant FAS-TE, OMFH fluorogenic substrate, fluorescence | inhibition, % at 15 µM | 2,300 tested, 45% active;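 active = compounds inhibiting the enzyme by at least 50% at 15 µM in any one of the replicates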;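 also: 0% = enzyme with DMSO only and 100% = wells lacking enzyme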
# Numbers without * were called inactive; ? = inconclusive; . = no result shown.
SMILES,ATG4B inhibitor,Mot1-301 SUMO,Calb FLC,NadD block,FAS TE block,FAS-TE conf
CCN(CC)CCN(C(=O)c1ccc(S(=O)(=O)N2CCCCC2)cc1)c1nc2cc3c(cc2s1)OCO3,-9.2,-19.3,23.5,4.1,52.6*,9.0
CC(C)(C)SCCNC(=O)/C=C/c1ccc([N+](=O)[O-])cc1,-11.0,16.8,-23.5,1.1,15.6,.
CC(Cc1ccccc1)=NNS(=O)(=O)c1ccc([N+](=O)[O-])cc1,-0.8,.,.,-3.9,59.5*,66.0*
CN1CCN(NS(=O)(=O)c2ccc(Cl)cc2)CC1,-9.9,319.3,4.2,4.5,-4.8,.
C[C@]12c3[nH]c4ccc(Cl)cc4c3CCN1C(=O)[C@@H](CC(=O)NCCCn1ccnc1)C[C@@H]2C(=O)N1CCCCC1,-7.0,.,.,9.1,-7.4,.
OCc1cc(-c2ccc(Cl)c(Cl)c2)on1,-7.0,17.7,-10.8,-9.4,-2.9,.
CCCCc1ccc(/C(C)=N/Nc2cc(N3CCOCC3)nc(C)n2)cc1,-4.3,-7.1,5.1,-9.2,73.3*,20.3
Cc1nnc(Sc2cc(NCCO)c([N+](=O)[O-])c3nonc23)s1,-3.0,.,-8.9,-2.9,64.8*,63.6*
CC(C)[C@H](NS(=O)(=O)c1ccccc1)C(=O)Nc1nccs1,-18.5,-4.8,.,-1.1,-3.6,.
CCOC(=O)C1CCN(C(=O)c2cc3cc4ccc(C)cc4nc3o2)CC1,-10.9,-9.5,-5.5,-6.3,55.2*,62.5*
COc1ccccc1C(=O)COC(=O)c1cc([N+](=O)[O-])ccc1N1CCOCC1,-5.0,-2.7,6.2,-8.4,68.4*,34.3*
CCN(CC(=O)NCc1ccc(Cl)cc1)C(=O)/C=C/c1ccco1,-4.6,6.1,-1.6,-4.6,7.7,.
O=C(NNC(=O)c1cccc(S(=O)(=O)N2CCCCC2)c1)c1ccccc1,-55.3,-12.7,.,0.1,-4.1,.
O=C(NC(=S)Nc1ccc2c(c1)OCCO2)c1cccc2ccccc12,-1.7,3.6,0.5,-5.8,56.3*,24.2
C[C@@H]1CN([C@@H](C)CO)C(=O)c2cc(C#Cc3ccccc3)cnc2O[C@@H]1CN(C)Cc1ccccn1,.,.,.,9.7,-8.1,.
COc1cccc2[nH]c3ccccc3c(=O)c12,-3.9,-27.9,4.2,-0.6,-4.2,.
COc1ccc(C2/C(=C(/O)c3ccc(Br)cc3)C(=O)C(=O)N2C)cc1OC (stereo not given),1.6,1.6,-14.0,2.4,-5.9,.
O=C(Cn1cnc2cc([N+](=O)[O-])ccc2c1=O)N(Cc1ccccc1)C1CCS(=O)(=O)C1 (stereo not given),0.9,.,?,1.7,56.8*,45.4
O=C(Nc1ccc(Cc2ccncc2)cc1)c1ccc(Cl)c([N+](=O)[O-])c1,-0.3,2.0,41.9,7.6,55.7*,62.5*
CC1CCN(C(=O)c2ccc(-n3cnnn3)cc2)CC1,2.9,8.2,1.4,2.9,-3.0,.
O=c1oc(-c2ccccc2Br)nc2ccccc12,16.7,4.4,20.9,-2.5,60.6*,52.8*
Cc1ccc(N2C(=O)C3CC(c4ccccc4)=C4C5C=CC(C6C(=O)N(c7ccc(C)cc7)C(=O)C56)C4C3C2=O)cc1 (stereo not given),10.2,22.7,0.4,13.3,84.8*,9.3
CN1c2ccccc2C(C)(C)C12CC(c1ccc(S(=O)(=O)N3CCCCC3)cc1)=NO2 (stereo not given),-7.4,358.5,1.8,-1.2,74.9*,23.3
Cc1ccc(SCC(=O)NNC(=O)CNC(=O)c2ccccc2F)cc1,-2.3,-4.3,.,-0.9,-1.4,.
COC(=O)[C@]1(Cc2ccccc2)N[C@H](CN(C)S(=O)(=O)c2ccc(C(C)(C)C)cc2)[C@@H]2C(=O)N(Cc3ccccc3)C(=O)[C@@H]21,.,18.1,.,17.7,55.0*,22.0
SMILES,ATG4B inhibitor,Mot1-301 SUMO,Calb FLC,NadD block,FAS TE block,FAS-TE conf
Cc1ccc(C(=O)NCCSC(C)(C)C)cc1[N+](=O)[O-],-6.4,.,-25.8,-6.8,56.0*,56.0*
COc1ccc(-n2c(CN3CCN(c4ccccc4)CC3)nc3ccc([N+](=O)[O-])cc3c2=O)c(OC)c1,-8.1,-14.8,-6.4,10.3,24.9,.
O=C(COC(=O)c1cc([N+](=O)[O-])ccc1N1CCOCC1)c1ccccc1,-4.5,15.1,-5.1,-3.5,62.8*,70.7*
CCOc1cccc(C(=O)Nc2nc(-c3ccc(S(=O)(=O)N4CCOCC4)cc3)cs2)c1,-18.5,13.7,-9.7,14.6,10.5,.
NC(=S)N/N=C/c1coc2c(ccc3ccccc32)c1=O,30.5,157.7,4.3,16.5,0.9,.
CCn1c(SCC(=O)Nc2ncc(C(F)(F)F)cc2Cl)nnc1-c1ccccc1,-6.3,-8.1,?,-1.7,69.8*,73.1*
CCC(=O)NC(c1ccc(C)cc1)c1cc(Cl)c2cccnc2c1O (stereo not given),-5.9,-6.0,.,7.8,-1.7,.
COc1ccc(Cl)cc1-c1cc(C(=O)NCc2cccc(Cl)c2)[nH]n1,.,.,.,-0.7,50.6*,51.1*
N#Cc1ccc(COC(=O)CC(NC(N)=O)c2ccc(Cl)cc2)cc1 (stereo not given),-10.8,33.8,2.4,-4.1,2.4,.
COc1ccccc1N1CCN(C(=O)C(C)NC(=O)c2cccc([N+](=O)[O-])c2)CC1 (stereo not given),-3.6,-8.9,-0.8,1.3,80.4*,85.8*
O=C1C2C(c3ccccc3)(C(=O)N1c1ccc(Cl)cc1)C2(c1ccccc1)c1ccccc1 (stereo not given),-2.1,-22.2,?,12.4,59.7*,26.6
COc1ccc(OCC(=O)Nc2ccc3c(c2)OCO3)cc1,2.0,5.1,7.1,-0.6,-1.2,.
O=C(OCC(=O)N1CCc2ccccc2C1)c1ccc(Cl)c([N+](=O)[O-])c1,15.6,-0.3,.,-6.2,71.9*,71.3*
CCOC(=O)c1cc(S(=O)(=O)N2CCN(C3CCCCC3)CC2)cn1C,-1.6,171.4,-4.1,0.6,-1.8,.
C[C@H]1NC(=O)[C@]2(C)[C@@H](c3ccccc3)[C@H]3COc4ccccc4[C@H]3N2C1=O,.,.,.,-0.7,-6.6,.
Cc1ccc2c(c1)[C@H]1[C@H](CO2)[C@H](c2ccccc2)[C@]2(C)C(=O)Nc3ccccc3C(=O)N12,12.5,341.1*,.,1.8,53.2*,29.7
COc1ccc(/C=C2\SC(=S)N(CCC(=O)Nc3ccc(O)cc3)C2=O)cc1,3.3,-1.3,-5.1,9.2,1.8,.
O=c1c2ccccc2ncn1Cc1ccc(Cl)c(Cl)c1,-11.1,-30.5,9.2,-0.1,14.2,.
CC(C)CCN(C(=O)c1csnn1)C(C(=O)NC1CCCCC1)c1ccc(F)cc1 (stereo not given),0.0,-7.9,1.1,-8.3,4.7,.
